These results are taken from PubChem BioAssay (NCI).

Compounds without any hit were thinned out: in the full panel of roughly 83,000, 20% have a hit.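 Values shown are percent growth following 48 h exposure of cells in 96-well plates to a single concentration of compound; below 10 was considered active.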 Values without a mark were called inactive. Active and inactive are the calls of the source.

Assay in all cases: NCI-60 one-dose screen, 48 h (100 = growth as untreated, 0 = no growth, -100 = all killed)
What all share (details): 10 µM unless noted

The subject of assay [1] is RPMI-8226 leukemia.
Assay [2] concerns OVCAR-8 ovarian.
Assay [3] concerns OVCAR-5 ovarian.
The subject of assay [4] is OVCAR-4 ovarian.
Assay [5] concerns SK-OV-3 ovarian.
In assay [6] the test system is IGROV1 ovarian.
Assay [7] deals with OVCAR-3 ovarian.
In assay [8] the test system is NCI/ADR-RES ovarian.
The subject of assay [9] is HS 578T breast.

As for `Clc1cc(Cl)cc(N2N=C(c3cccc(Nc4ccncc4)c3)CC2c2ccccc2)c1` (stereo unspecified), the growth in [1] is 28.5%; in assay [2], 2.42% (active); in assay [3], 80.4%; in [4] it was 55.7%; in assay [5], 84.7%; in assay [6], 39.5%. Also, the values for the growth in [7] and in assay [8] were 67.4% and 72.1%, respectively.
With `COc1ccc(C(=O)c2cc3c(N)c(C(=O)Nc4cccc(Br)c4C)sc3nc2C)cc1`, the growth was 8.87% (active) in assay [1]; 1.15% (active) in assay [2]; 40.6% in [3]; 37.4% in assay [4]; 23.2% in [5]; -20.1% (active) in assay [7]. For the same molecule, the growth in assay [8] was 0.768% (active).
With `CC1=CC2(C)/C=C(C)/C=C\CC(O)/C=C3/C=CC(=C4C(=O)OC2(CC1C)C4=O)OC3` (stereo unspecified), the growth in [1] was -23.8% (active); in assay [2], 0.804% (active); in assay [3] it was -57.9% (active); in [4], -40.6% (active); in assay [5] it was 94.6%; in [7], -100% (active). Besides, the growth in assay [9] is -34% (active); in assay [8], -61.8% (active).
Take `CNC(=O)Nc1ccc(-c2nc(N3CCOCC3)nc3c2cnn3C2CCOCC2)cc1`: the growth was 8.13% (active) in assay [1]; 0.163% (active) in [2]; 1.59% (active) in assay [3]; -27.6% (active) in assay [6]; 1.45% (active) in assay [7]; -24.9% (active) in assay [9]. Further, in [8], the growth is 4.44% (active).
As to `COc1nccnn1`, the growth in assay [1] is 70.1%; in [2], 111%; in assay [3], 101%; in assay [4], 101%; in assay [5], 110%; in assay [6] it was 118%. In addition, the growth in assay [9] is 86.7%; in assay [8] it was 101%.
Regarding `COc1cc2nnn3c4ncccc4c(N=O)c3c2cc1OC`, the growth is -11.8% (active) in [1]; 14.3% in assay [2]; 102% in assay [3]; 50.3% in assay [4]; 104% in assay [5]; 120% in [7]. Further, the figures for the growth in assay [9] and in [8] were 116% and 44.6%, respectively.
Take `CN(Cc1ccccc1)c1nc(Cl)c(C2CC(c3ccc(Cl)cc3)=Cc3[nH][nH]c(=O)c32)s1` (stereo unspecified): the growth is 92.5% in [1]; 94.5% in [2]; 97.5% in assay [3]; 116% in assay [4]; 88.1% in [6]; 95% in assay [7]. Also, the growth is 96.4% in assay [9] and 89.6% in [8].
As for `C[C@@H]1CN(Cc2ccc(/C=C/c3n[nH]c4ccc5nc(-c6cn[nH]c6C(F)(F)F)c6c(c5c34)CCCC6)cc2)C[C@H](C)O1`, the growth in assay [1] was 34.3%; in assay [2] it was 33.4%; in assay [3] it was 19.7%; in [4], 29.9%; in assay [5], 22.5%; in [6] it was 1.46% (active). Besides, the growth was 3.34% (active) in [9] and 28.7% in assay [8].
Consider `O=C(Nc1ccc(Cl)cc1)Nc1ccc(Cl)c(Cl)c1`, for which the growth in assay [1] is -27.6% (active); in assay [2] it was 21.2%; in [3], 23.9%; in assay [4], 21.8%; in assay [7], -31% (active); in [9] it was 33%. Further, in assay [8], the growth is -18.8% (active).
Regarding `COc1ccc(CNC(=O)COc2ccc(/C=N/Nc3nc4ccccc4s3)cc2)cc1`, the growth was 27.3% in [1]; 22.3% in assay [2]; 66.9% in [3]; -37.5% (active) in assay [4]; 28.8% in assay [6]; 25.3% in assay [7]. Further, the growth in assay [9] is 13.3%; in [8] it was 23.3%.
Take `[O-][n+]1ccccc1CCN(O)CCc1cccc[n+]1[O-]`: the growth is 102% in [1]; 101% in [2]; 97.7% in assay [3]; 107% in assay [4]; 101% in assay [5]; 106% in assay [6]. Also, the figures for the growth in [7] and in [8] were 106% and 99.8%, respectively.
As to `O=C1Nc2ccccc2/C1=C\c1cccc(/C=C2/C(=O)Nc3ccccc32)n1`, the growth was -48.7% (active) in [1]; -6.07% (active) in assay [2]; -69.5% (active) in [3]; 11.6% in [4]; -88.6% (active) in [5]; -89.6% (active) in assay [7]. The growth in assay [9] was -39.2% (active); in assay [8], 16.1%.
As for `COc1ccc(Cl)cc1NC(=O)c1c(NC(=O)C(F)(F)C(F)(F)F)sc2c1CCCCC2`, the growth in [1] is -31.9% (active); in [2], 10.5%; in assay [3] it was 21.6%; in assay [4] it was 7.67% (active); in assay [6], 20.3%; in assay [9], -3.45% (active). Besides, in [8], the growth was 3.81% (active).
With `Cc1cccc(C)c1-c1cc(Cc2ccc(Cl)cc2)c(=O)[nH]n1`, the growth in assay [1] was 52.2%; in [2] it was 97.1%; in assay [3], 96.5%; in assay [4], 97.6%; in assay [6], 77.6%; in assay [7], 103%. Further, the growth in [9] is 94%; in [8], 96.1%.
As to `COc1ccc(OC)c(/C=C/[C@H]2O[C@@H](C)[C@H](O)[C@@H]2O)c1`, the growth was 95.3% in assay [1]; 109% in assay [2]; 112% in assay [3]; 105% in assay [6]; 125% in [7]; 108% in assay [8].
With `CCCOc1nc(SCCC)nc2c1cnn2-c1ccccc1`, the growth is 152% in assay [1]; 99.2% in [2]; 89.2% in [3]; 99.6% in assay [4]; 106% in assay [5]; 94.8% in assay [7]. The growth in assay [9] is 126%; in assay [8], 96%.
Turning to `c1ccc(-c2nn(-c3ccccc3)[n+](-c3cccc4ccccc34)n2)cc1`, the growth in assay [1] is 0.0671% (active); in assay [2], -43.5% (active); in assay [3] it was 48.1%; in [4], 41.4%; in [6] it was 10.6%; in assay [7], 8.96% (active). Further, the growth in [9] was 8.44% (active); in assay [8] it was 90.1%.
As for `CCOC(=O)C1=C(C)NC(C)=C(C(=O)OCC)C1c1cc(Br)c(O)c(OC)c1`, the growth is 29.9% in assay [1]; 25.2% in assay [2]; 66.7% in assay [3]; 47.4% in assay [4]; 16.9% in assay [5]; 49.9% in [6]. Moreover, the growth was 4.37% (active) in assay [9] and -14.5% (active) in assay [8].
`C(=N\Nc1ncc(-c2cc3cc4c(cc3o2)OCO4)s1)/c1c[nH]c2ccccc12`: the growth in assay [1] was -22.4% (active); in assay [2], -12.1% (active); in assay [3], 9.56% (active); in assay [4], -12.9% (active); in [6] it was -43.8% (active); in assay [7], -44.4% (active). Besides, the growth in assay [9] is -6.98% (active); in [8], 10.7%.
`NC(=O)c1ncn(C2OC(CO)C(O)C2O)n1` (stereo unspecified): the growth in assay [2] was 87.5%; in [3], 95.2%; in assay [4] it was 87.8%; in assay [5], 87.9%; in assay [6], 4.17% (active); in assay [7], 95.1%. Further, the growth in [9] is 86.4%; in [8], 88.6%.
In the case of `COc1cc(CCNc2nc3cc(N)cc(N)c3nc2-c2ccccc2)cc(OC)c1`, the growth is -39.6% (active) in [1]; -22.2% (active) in assay [2]; 13.4% in assay [3]; -94.9% (active) in assay [4]; 27.8% in [6]; -70.5% (active) in assay [9]. Also, the growth in assay [8] is 39.1%.
As for `O=C(Nc1cccc(Cl)c1)c1cc(Cl)ccc1O`, the growth is -20.9% (active) in assay [1]; 9.51% (active) in [2]; 12.3% in [3]; 27.4% in [4]; 17.5% in [6]; 13.5% in assay [7]. For the same molecule, the values for the growth in assay [9] and in assay [8] were -7.76% (active) and 2.78% (active), respectively.
For the molecule `C1=C2CNCC3=Cc4ccc5ccccc5c4OC23Oc2c1ccc1ccccc21`, the growth in assay [1] was 70.5%; in assay [2] it was 53.9%; in [3], 70%; in assay [6] it was 39.9%; in assay [7] it was -19.1% (active); in assay [9], 52.5%. Also, the growth in assay [8] was -21.4% (active).
As to `CS(=O)(=O)OCCN(CCOS(C)(=O)=O)c1ccc(/C=N/Nc2ccc([N+](=O)[O-])cc2[N+](=O)[O-])cc1`, the growth in [1] is 82.3%; in assay [2] it was 76.4%; in [3], 97.8%; in [4], 93.1%; in assay [5] it was 101%; in assay [7] it was 107%. Also, the growth in assay [8] was 73%.
With `COc1cc(NCCN(CC(C)C)C2CCCC2)c2ncccc2c1`, the growth in assay [1] was 99.2%; in assay [2] it was 84.9%; in assay [3] it was 96.4%; in [4], 36.6%; in assay [5], 97.7%; in assay [6], 86.8%. The figures for the growth in assay [9] and in assay [8] were 84.2% and 86.6%, respectively.
As to `COc1ccc(C2CC(n3nnnc3-c3ccccc3)=NN2)cc1` (stereo unspecified), the growth in assay [1] was 62.5%; in assay [2] it was 61.6%; in [3], 66.4%; in assay [6] it was 64.8%; in [7], 75.1%; in assay [9] it was 99%. Further, in assay [8], the growth was 49.9%.
For `NC(=O)CN1CCN(c2ccccc2Cl)CC1`, the growth in assay [1] is 108%; in assay [2], 122%; in assay [3] it was 99.9%; in assay [4] it was 124%; in [6], 108%; in [7], 116%. Moreover, the growth is 102% in assay [9] and 108% in assay [8].
